ChEMBL document CHEMBL3988442, “University of Dundee, Small-Polar-MMV Screening Library” (2021)
For some assays here: Results with a measured potency or affinity are listed apart.

Legend:
Parameters in all cases: scale not given: direction of the effect not stated beside the values
[1] = biological target: Protein translocase subunit SecA (Escherichia coli (strain K12)) (UniProt P10408); experiment: Assay to Identify E. coli SecA ATPase Inhibitors; format: functional; conditions: 30 µM
[2] = biological target: T1, Ubiquitin-activating enzyme e1, putative (Leishmania donovani (strain BPK282A1)) (UniProt E9BSI1); experiment: Leishmania donovani Ubiquitin Activating Enzyme (LdE1); format: functional; conditions: 30 µM
T1 sequence (whole entry): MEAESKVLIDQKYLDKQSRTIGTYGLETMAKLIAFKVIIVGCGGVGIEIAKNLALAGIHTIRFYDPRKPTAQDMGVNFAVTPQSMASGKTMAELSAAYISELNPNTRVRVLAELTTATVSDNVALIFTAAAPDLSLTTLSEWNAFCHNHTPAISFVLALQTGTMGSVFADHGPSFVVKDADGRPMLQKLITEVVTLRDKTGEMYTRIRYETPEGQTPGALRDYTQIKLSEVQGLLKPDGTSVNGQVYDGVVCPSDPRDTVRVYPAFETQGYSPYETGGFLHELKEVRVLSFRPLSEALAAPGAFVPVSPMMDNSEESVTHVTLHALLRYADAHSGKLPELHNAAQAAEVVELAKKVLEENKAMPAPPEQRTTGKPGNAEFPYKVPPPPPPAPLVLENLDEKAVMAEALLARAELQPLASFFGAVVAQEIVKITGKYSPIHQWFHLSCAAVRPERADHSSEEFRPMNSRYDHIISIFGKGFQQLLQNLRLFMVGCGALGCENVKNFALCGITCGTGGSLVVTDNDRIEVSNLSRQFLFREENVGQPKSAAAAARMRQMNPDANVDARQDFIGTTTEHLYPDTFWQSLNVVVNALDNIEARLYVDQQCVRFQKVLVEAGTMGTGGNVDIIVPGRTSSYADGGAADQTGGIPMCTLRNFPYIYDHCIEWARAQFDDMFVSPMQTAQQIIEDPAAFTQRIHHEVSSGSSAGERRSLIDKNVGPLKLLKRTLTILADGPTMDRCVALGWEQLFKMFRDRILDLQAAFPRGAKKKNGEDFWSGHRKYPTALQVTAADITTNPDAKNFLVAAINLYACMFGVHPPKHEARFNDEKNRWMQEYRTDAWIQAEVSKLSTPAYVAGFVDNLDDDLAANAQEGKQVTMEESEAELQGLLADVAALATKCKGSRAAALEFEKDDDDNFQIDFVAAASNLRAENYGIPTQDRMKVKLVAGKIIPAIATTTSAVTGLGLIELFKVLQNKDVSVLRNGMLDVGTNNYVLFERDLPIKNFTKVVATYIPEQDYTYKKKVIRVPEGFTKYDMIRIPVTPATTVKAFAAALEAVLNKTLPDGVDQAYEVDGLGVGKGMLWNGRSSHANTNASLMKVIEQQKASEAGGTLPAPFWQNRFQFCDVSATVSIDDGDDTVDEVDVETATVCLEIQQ

[3] = biological target: AMP-activated protein kinase, AMPK (Homo sapiens) (UniProt P54646+O43741+P54619+Q9UGJ0+Q9Y478+Q13131+Q9UGI9); experiment: AMP-dependent Kinase enzyme assay. An in vitro enzyme assay that detects ADP turnover that is directly proportional to AMPK activity. This uses naive AMPK that is activated during the assay with MK-8722; format: functional; conditions: 30 µM
[4] = biological target: Sialic acid-binding Ig-like lectin 9 (Homo sapiens) (UniProt Q9Y336); experiment: Hs-Siglec9 ALPHAscreen SOP 20170721; conditions: 10 µM
Sequence of Sialic acid-binding Ig-like lectin 9 (Homo sapiens) (Q9Y336 whole entry): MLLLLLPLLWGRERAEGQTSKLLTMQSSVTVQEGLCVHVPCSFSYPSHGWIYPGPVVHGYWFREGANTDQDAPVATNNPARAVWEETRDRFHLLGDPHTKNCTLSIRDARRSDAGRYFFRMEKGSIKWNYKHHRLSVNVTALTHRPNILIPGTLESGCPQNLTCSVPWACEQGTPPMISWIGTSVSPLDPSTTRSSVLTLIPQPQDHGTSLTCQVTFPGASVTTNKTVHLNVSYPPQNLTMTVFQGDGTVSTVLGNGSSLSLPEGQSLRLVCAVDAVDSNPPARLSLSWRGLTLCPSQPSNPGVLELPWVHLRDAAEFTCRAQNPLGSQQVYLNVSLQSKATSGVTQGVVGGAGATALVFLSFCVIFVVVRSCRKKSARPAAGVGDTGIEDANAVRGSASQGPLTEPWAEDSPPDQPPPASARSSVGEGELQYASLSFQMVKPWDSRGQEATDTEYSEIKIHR

[5] = tested on: Trypanosoma cruzi; experiment: Trypanosoma cruzi phosphomannomutase and mannose-1-phosphate guanylyltransferase assay; format: functional; conditions: 10 µM
[6] = biological target: T2, Arginase-2, mitochondrial (Homo sapiens) (UniProt P78540); experiment: in vitro enzyme assay to detect the production of urea directly proportional to the activity of Arginase II; format: functional; conditions: 33.3 µM; further: in the data most compounds retested in dose-response had high values
T2 sequence (whole entry): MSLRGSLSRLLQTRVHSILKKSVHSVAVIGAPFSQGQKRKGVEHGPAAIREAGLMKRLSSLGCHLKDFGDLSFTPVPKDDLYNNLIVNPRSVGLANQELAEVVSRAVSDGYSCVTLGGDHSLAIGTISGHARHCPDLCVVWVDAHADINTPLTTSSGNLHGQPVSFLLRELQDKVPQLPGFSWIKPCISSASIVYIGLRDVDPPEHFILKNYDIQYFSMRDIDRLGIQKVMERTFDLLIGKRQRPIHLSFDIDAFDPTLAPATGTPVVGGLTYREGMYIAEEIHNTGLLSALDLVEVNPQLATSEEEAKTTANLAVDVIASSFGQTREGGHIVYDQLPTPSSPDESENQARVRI

[7] = biological target: T3, Proteasome subunit beta (Trypanosoma cruzi) (UniProt O96673); experiment: Trypanosoma cruzi proteasome chymotrypsin-like activity (TcProtChymo) assay.; further: in the data most compounds retested in dose-response had high values; format: functional; conditions: 9.37 µM
T3 sequence (whole entry): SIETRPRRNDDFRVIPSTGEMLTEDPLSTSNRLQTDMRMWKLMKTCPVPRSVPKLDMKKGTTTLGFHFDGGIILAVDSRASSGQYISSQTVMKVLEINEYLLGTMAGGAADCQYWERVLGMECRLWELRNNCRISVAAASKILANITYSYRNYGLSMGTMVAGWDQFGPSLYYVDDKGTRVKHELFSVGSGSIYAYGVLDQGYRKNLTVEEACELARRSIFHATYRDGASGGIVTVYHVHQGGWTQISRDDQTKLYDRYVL

[8] = species: Homo sapiens; experiment: To identify inhibition of the IFN signalling (Jak-Stat) pathway via expression of an eGFP reporter gene under the control of an IFN-stimulated response element (ISRE) containing MxA promoter.; format: functional; conditions: 30 µM
[9] = biological target: T4, Tyrosyl-tRNA synthetase, putative (Trypanosoma cruzi (strain CL Brener)) (UniProt Q4DSP6); experiment: Trypanosoma cruzi tyrosyl tRNA synthetase (TcYRS) _High Tyrosine SOP; format: functional; conditions: 30 µM; further: in the data most compounds retested in dose-response had high values
T4 sequence (whole entry): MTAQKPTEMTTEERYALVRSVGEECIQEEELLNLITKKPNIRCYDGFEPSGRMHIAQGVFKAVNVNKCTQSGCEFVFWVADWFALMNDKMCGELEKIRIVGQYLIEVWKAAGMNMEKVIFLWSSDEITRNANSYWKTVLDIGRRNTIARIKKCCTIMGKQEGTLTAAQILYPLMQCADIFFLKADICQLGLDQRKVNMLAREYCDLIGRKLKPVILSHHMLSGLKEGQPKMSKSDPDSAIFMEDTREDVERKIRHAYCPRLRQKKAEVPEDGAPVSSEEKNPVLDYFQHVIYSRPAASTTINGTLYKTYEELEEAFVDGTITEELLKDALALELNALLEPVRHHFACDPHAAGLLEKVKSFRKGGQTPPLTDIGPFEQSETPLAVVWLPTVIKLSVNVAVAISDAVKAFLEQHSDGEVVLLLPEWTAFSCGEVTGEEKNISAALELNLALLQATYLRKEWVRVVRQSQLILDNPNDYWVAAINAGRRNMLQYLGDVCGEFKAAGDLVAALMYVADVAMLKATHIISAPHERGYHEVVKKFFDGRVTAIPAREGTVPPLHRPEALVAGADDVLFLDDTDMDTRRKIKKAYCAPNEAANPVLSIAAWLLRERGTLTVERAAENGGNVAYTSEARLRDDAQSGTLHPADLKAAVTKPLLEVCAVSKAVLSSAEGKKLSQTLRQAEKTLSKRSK

[10] = biological target: T4, Tyrosyl-tRNA synthetase, putative (Trypanosoma cruzi (strain CL Brener)); experiment: Trypanosoma cruzi tyrosyl tRNA synthetase (TcYRS) SOP; format: functional; conditions: 30 µM
[11] = biological target: Chromo domain-containing protein 1 (Saccharomyces cerevisiae (strain ATCC 204508 / S288c) (Baker's yeast)) (UniProt P32657); experiment: ScCHD-1 Enzyme Inhibition Assay; format: functional; conditions: 30 µM; further: in the data most compounds retested in dose-response had high values
Sequence of Chromo domain-containing protein 1 (Saccharomyces cerevisiae (strain ATCC 204508 / S288c) (Baker's yeast)) (P32657 whole entry, the tested form may be a part): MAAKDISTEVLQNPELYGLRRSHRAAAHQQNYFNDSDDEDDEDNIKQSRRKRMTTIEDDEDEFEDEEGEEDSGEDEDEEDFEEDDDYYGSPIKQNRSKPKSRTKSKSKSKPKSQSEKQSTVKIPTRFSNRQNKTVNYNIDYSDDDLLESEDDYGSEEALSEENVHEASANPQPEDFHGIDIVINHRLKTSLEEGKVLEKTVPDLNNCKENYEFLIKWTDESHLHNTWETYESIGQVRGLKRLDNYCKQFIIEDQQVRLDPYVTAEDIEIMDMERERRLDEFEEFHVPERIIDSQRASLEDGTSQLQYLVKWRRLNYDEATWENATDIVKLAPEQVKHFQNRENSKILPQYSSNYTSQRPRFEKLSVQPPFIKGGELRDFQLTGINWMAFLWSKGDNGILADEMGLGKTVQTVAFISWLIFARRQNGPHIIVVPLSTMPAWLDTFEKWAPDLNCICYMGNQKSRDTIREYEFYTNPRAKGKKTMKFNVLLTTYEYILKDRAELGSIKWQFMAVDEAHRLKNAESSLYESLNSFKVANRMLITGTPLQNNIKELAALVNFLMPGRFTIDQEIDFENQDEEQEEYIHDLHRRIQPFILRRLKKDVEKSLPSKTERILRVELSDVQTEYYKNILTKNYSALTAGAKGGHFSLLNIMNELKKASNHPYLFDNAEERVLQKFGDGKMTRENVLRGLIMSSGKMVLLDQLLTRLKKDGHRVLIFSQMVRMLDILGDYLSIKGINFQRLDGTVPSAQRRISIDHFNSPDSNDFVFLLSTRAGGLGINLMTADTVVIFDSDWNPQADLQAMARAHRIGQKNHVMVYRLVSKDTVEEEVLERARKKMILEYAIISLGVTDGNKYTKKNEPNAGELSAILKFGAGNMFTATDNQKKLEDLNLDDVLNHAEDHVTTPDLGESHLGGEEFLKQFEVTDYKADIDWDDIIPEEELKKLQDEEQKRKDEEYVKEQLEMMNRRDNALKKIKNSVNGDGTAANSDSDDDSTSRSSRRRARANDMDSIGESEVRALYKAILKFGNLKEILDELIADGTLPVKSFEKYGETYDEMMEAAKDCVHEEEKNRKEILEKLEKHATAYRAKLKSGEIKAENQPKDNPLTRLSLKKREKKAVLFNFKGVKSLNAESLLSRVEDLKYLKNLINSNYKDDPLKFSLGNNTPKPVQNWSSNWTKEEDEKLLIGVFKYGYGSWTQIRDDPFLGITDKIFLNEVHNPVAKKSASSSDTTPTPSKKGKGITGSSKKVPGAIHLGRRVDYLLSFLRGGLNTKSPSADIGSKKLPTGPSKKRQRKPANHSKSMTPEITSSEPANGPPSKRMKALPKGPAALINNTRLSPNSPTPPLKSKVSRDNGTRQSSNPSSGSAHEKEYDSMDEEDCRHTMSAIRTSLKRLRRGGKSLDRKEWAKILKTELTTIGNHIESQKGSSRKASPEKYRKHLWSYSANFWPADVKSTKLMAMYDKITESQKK

Sequence of Protein translocase subunit SecA (Escherichia coli (strain K12)) (P10408 whole entry): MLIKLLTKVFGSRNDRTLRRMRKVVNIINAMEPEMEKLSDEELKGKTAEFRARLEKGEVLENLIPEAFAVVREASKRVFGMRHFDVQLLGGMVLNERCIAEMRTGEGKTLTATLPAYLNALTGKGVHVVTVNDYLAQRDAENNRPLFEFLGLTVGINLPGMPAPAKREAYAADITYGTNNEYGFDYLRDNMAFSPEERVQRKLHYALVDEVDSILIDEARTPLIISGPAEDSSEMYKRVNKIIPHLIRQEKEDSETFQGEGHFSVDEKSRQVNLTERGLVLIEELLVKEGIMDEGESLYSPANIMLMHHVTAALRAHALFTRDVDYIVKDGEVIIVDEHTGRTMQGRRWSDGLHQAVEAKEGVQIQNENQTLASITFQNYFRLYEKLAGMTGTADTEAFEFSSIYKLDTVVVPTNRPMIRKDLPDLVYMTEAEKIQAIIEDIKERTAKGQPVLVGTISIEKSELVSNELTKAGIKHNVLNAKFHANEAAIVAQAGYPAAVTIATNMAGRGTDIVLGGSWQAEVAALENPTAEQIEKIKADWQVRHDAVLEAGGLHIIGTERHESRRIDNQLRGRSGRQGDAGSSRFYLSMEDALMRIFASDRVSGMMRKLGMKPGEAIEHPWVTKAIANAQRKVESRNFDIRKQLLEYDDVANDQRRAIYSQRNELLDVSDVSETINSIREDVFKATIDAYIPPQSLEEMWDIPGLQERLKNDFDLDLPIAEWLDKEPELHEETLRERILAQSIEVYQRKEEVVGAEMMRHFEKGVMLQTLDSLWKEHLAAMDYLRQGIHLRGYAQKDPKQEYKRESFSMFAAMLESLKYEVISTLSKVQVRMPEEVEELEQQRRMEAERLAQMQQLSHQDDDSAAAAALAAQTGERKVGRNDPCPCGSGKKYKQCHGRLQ

SMILES | Percent Effect [1] [%] | Percent Effect [2] [%] | Percent Effect [3] [%] | Percent Effect [4] [%] | Percent Effect [5] [%] | Percent Effect [6] [%] | Percent Effect [7] [%] | Percent Effect [8] [%] | Percent Effect [9] [%] | Percent Effect [10] [%] | Percent Effect [11] [%]
CN(C)c1nccc(N2CCO[C@H]3CN(CC4CCOCC4)C[C@H]32)n1 | 1.86 | 11 | -5.46 | 12.4 | 4.37 | -3.59 | 10.5 | 30.6 | 4.17 | 18.5 | -7.93
Cc1ccc(N2CCCC(NCc3nc(C)c(C)o3)C2)nn1 (configuration not stated) | -2.18 | -1.27 | -3.24 | 1.76 | 9.54 | -1.07 | -2.4 | 2.43 | 3.12 | 15.2 | -25.4
NC(=O)c1cc(NC(=O)N2CCCCCC2)ccc1F | -2.22 | 16.2 | 5.3 | 2.48 | 2.15 | 30.4 | 11.1 | 44.5 | 6.93 | 13.4 | -2.07
OCCOCCN1CCCC1c1nc2cc(F)ccc2[nH]1 (configuration not stated) | 7.36 | 21.9 | -1.73 | -1.07 | -13.1 | -2.4 | 14.3 | 9.67 | 11.5 | 18.5 | -1.92
CCn1cnnc1CNC(=O)N1CCCN(C(C)=O)CC1 | -6.81 | 15.6 | -0.601 | 0.0707 | 0.881 | 4.84 | 12.7 | 1.78 | 10.5 | 25.9 | -20.1
Nc1cc2c(nn1)CCN(C(=O)CC1CCCC1)C2 | -3.9 | 10.1 | -4.63 | 16.5 | -3.12 | -0.38 | -0.246 | -1.92 | 7.39 | 13.9 | -5.84
COCc1ccccc1CNc1nnc(C)c(C)c1C#N | -6.03 | 5.41 | -21.1 | -1.29 | -1.39 | 4.62 | 17.9 | 30.3 | 4.95 | 6.1 | -2.15
Fc1cccc(N2CCCC3(CN(Cc4ccncc4)CCO3)C2)c1 (configuration not stated) | -2.7 | 5.33 | 13.4 | 2.73 | -6.5 | 6.29 | 8.02 | 29.6 | 6.38 | 11.5 | -3.18
O=C(Nc1ccccn1)N(CCO)Cc1ccsc1 | -2.18 | 10.5 | 4.91 | 14.4 | 0.564 | 0 | 11.2 | 9.82 | 8.33 | 17.1 | -3.38
CN(Cc1nnc(C2CC2)n1C)C1CCN(Cc2ccon2)C1 (configuration not stated) | -1.9 | 21.6 | -11.6 | -5.53 | -2.17 | -10 | 12.6 | 7.46 | 5.42 | 11.1 | -7.81
COCCn1cc2c(n1)C(CNCc1ccco1)OCC2 (configuration not stated) | -7.4 | -2.7 | 0.854 | 9.04 | -0.781 | 0.833 | 18 | 13.2 | 3.96 | -3.66 | -1.08
Cc1cn2c(n1)CCC(NC(=O)CCn1ccnn1)C2 (configuration not stated) | -3.55 | 5.26 | -3.01 | -3.07 | -3.08 | 3.24 | 5.33 | -2.68 | 2.46 | 6.17 | 3
Cc1ccccc1-n1ncc(C(=O)N2CCCC2c2cnn(C)c2)c1C (configuration not stated) | -1.92 | 10.8 | -5.91 | -5.79 | 7.71 | -0.924 | 5.57 | -8.29 | 3.96 | 18.3 | -5.96
Fc1ccc(-c2nnc(CN3CCCC3Cn3cncn3)o2)cc1 (configuration not stated) | -1.9 | 5.2 | -0.239 | 9.41 | 6.93 | 0.712 | 7.26 | -14.3 | 4.85 | 19.5 | -10.5
Cc1nc(C)n(CC2CCCN(CC(=O)Nc3c(C)n[nH]c3C)C2)n1 (configuration not stated) | -1.71 | 13.2 | -0.0642 | 9.58 | 3.76 | 0.766 | 8.69 | -1.17 | 5.39 | 17.1 | -9.15
CC(C)c1nc(C2CCCN2CCCc2nc3ccccc3o2)no1 (configuration not stated) | -2.74 | -8.11 | -9.61 | 9.51 | 1.42 | -6.81 | -1.62 | 5.36 | 2.46 | -6.17 | 0.486
O=C(Nc1cc(F)ccc1OCC1CCCO1)c1ccc(O)nc1 (configuration not stated) | -4.33 | 7.79 | 8.03 | -2.88 | 8.91 | -14.5 | 11.4 | -5.06 | 3.81 | 14.1 | -22.2
Clc1snnc1CN1CCCCC1Cn1cncn1 (configuration not stated) | -0.0251 | 17.7 | -10.2 | -9.75 | -2.17 | 2.66 | 13.2 | 5.04 | 12.3 | 24.1 | -4.67
CCOC(CC)C(=O)NCc1ccnc(Oc2ccc(F)cc2)c1 (configuration not stated) | -0.936 | -2.7 | -2.91 | 0.458 | -3.28 | 4.29 | 11 | 9.46 | 7.94 | 12.2 | -1.51
COC(=O)c1ccc2ccn(CC3CCNC3)c(=O)c2c1 (configuration not stated) | -1.56 | 24.7 | -24.1 | 16.4 | 4.31 | 2.27 | 21.8 | 6.65 | 6.45 | 20 | -5.95
CCn1nnc2c1C(COC)CN(C(=O)COc1ccccc1)C2 (configuration not stated) | -3.61 | 0 | -1.01 | -0.576 | -2.73 | 0 | 10.4 | -3.63 | 5.94 | 3.66 | 9.82
Cc1n[nH]c(C2CN(C(=O)c3cc(Cl)c[nH]3)CCO2)n1 (configuration not stated) | -1.17 | 2.63 | 11.8 | -0.307 | -0.876 | -3.55 | 5.27 | -2.14 | 4.25 | 5.2 | 0.543
